Data from PubChem BioAssay AID1159580 (chemical genetic matrix, 2015).
Out of some 5,500 compounds screened, about 2,000 (36%) were called active. Another 18% or so got no clear call; they are omitted. This is one part of the list. Unmarked numbers belong to inactive results. No stated cut-off is given here; in the data, active means normalized growth mostly below about 0.91 (no sharp cut-off); inconclusive means no clear call, values can overlap the other calls; inactive means mostly above about 0.92.

Assay: chemical genetic growth profiling, strain panel (AID 1159580);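 further: tested at 20 µM; growth read once vehicle control cultures reached saturation at 30 °C; 1 = growth at the plate median or of vehicle wells; lower values mean less growth of the strain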
Conditions: growth OD

`N[C@H](Cc1cc(I)c(Oc2ccc(O)c(I)c2)c(I)c1)C(=O)O` gave a normalized growth (S. cerevisiae deletion strains, locus YJR075W, strain HOC1, hits give low values) of 1, a normalized growth (S. cerevisiae deletion strains, locus YKL009W, strain mrt4, hits give low values) of 1.03 and a normalized growth (S. cerevisiae deletion strains, locus YKL068W, hits give low values) of 0.998. For the same compound, the normalized growth (S. cerevisiae deletion strains, locus YKL085W, strain MDH1 (second series), hits give low values) was 0.991, the normalized growth (S. cerevisiae deletion strains, locus YKL085W, strain MDH1, hits give low values) was 0.991 and the normalized growth (S. cerevisiae deletion strains, locus YKL160W, strain elf1, hits give low values) was 0.965. For the same compound, the normalized growth (S. cerevisiae deletion strains, locus YKL190W, strain CNB1, hits give low values) was 1.01, the normalized growth (S. cerevisiae deletion strains, locus YKR001C, strain vps1, hits give low values) was 0.862 (active) and the normalized growth (S. cerevisiae deletion strains, locus YKR026C, strain gcn3, hits give low values) was 0.999. It also gave a normalized growth (S. cerevisiae deletion strains, locus YKR091W, strain srl3, hits give low values) of 0.998, a normalized growth (S. cerevisiae deletion strains, locus YLL001W, strain dnm1, hits give low values) of 0.989 and a normalized growth (S. cerevisiae deletion strains, locus YLL026W, hits give low values) of 1. It also gave a normalized growth (S. cerevisiae deletion strains, locus YLL041C, strain sdh2, hits give low values) of 1, a normalized growth (S. cerevisiae deletion strains, locus YLR027C, strain aat2, hits give low values) of 0.968 and a normalized growth (S. cerevisiae deletion strains, locus YLR039C, strain RIC1, hits give low values) of 0.964. It also gave a normalized growth (S. cerevisiae deletion strains, locus YLR058C, strain SHM2, hits give low values) of 1.01, a normalized growth (S. cerevisiae deletion strains, locus YLR102C, strain apc9, hits give low values) of 0.996 and a normalized growth (S. cerevisiae deletion strains, locus YLR113W, strain HOG1, hits give low values) of 1.04. It also gave a normalized growth (S. cerevisiae deletion strains, locus YLR221C, strain rsa3, hits give low values) of 0.945, a normalized growth (S. cerevisiae deletion strains, locus YLR258W, strain gsy2, hits give low values) of 0.969 and a normalized growth (S. cerevisiae deletion strains, locus YLR262C, strain YPT6 (second series), hits give low values) of 0.938. The normalized growth (S. cerevisiae deletion strains, locus YLR262C, strain YPT6, hits give low values) was 0.953, the normalized growth (S. cerevisiae deletion strains, locus YLR268W, strain sec22, hits give low values) was 0.909 and the normalized growth (S. cerevisiae deletion strains, locus YLR320W, strain mms22, hits give low values) was 0.941. It also gave a normalized growth (S. cerevisiae deletion strains, locus YLR330W, strain CHS5, hits give low values) of 1.04, a normalized growth (S. cerevisiae deletion strains, locus YLR342W, strain FKS1 (second series), hits give low values) of 0.95 and a normalized growth (S. cerevisiae deletion strains, locus YLR342W, strain FKS1, hits give low values) of 0.994. The normalized growth (S. cerevisiae deletion strains, locus YLR357W, strain rsc2, hits give low values) was 1, the normalized growth (S. cerevisiae deletion strains, locus YLR370C, strain arc18, hits give low values) was 0.999 and the normalized growth (S. cerevisiae deletion strains, locus YLR371W, strain rom2, hits give low values) was 0.989. For the same compound, the normalized growth (S. cerevisiae deletion strains, locus YLR384C, strain iki3, hits give low values) was 0.993, the normalized growth (S. cerevisiae deletion strains, locus YLR418C, strain cdc73, hits give low values) was 0.77 (active) and the normalized growth (S. cerevisiae deletion strains, locus YML016C, strain PPZ1, hits give low values) was 0.997. The normalized growth (S. cerevisiae deletion strains, locus YML032C, strain rad52, hits give low values) was 0.989, the normalized growth (S. cerevisiae deletion strains, locus YML120C, strain ndi1, hits give low values) was 0.998 and the normalized growth (S. cerevisiae deletion strains, locus YML124C, strain tub3, hits give low values) was 0.997. The normalized growth (S. cerevisiae deletion strains, locus YMR058W, strain fet3, hits give low values) was 0.988, the normalized growth (S. cerevisiae deletion strains, locus YMR078C, strain ctf18, hits give low values) was 1.01 and the normalized growth (S. cerevisiae deletion strains, locus YMR125W, strain sto1, hits give low values) was 0.989. It also gave a normalized growth (S. cerevisiae deletion strains, locus YMR129W, hits give low values) of 0.999, a normalized growth (S. cerevisiae deletion strains, locus YMR205C, strain PFK2, hits give low values) of 0.88 and a normalized growth (S. cerevisiae deletion strains, locus YMR223W, strain ubp8, hits give low values) of 0.934. It also gave a normalized growth (S. cerevisiae deletion strains, locus YMR231W, strain pep5, hits give low values) of 0.999, a normalized growth (S. cerevisiae deletion strains, locus YMR263W, strain SAP30, hits give low values) of 1 and a normalized growth (S. cerevisiae deletion strains, locus YMR307W, strain GAS1, hits give low values) of 0.956. For the same compound, the normalized growth (S. cerevisiae deletion strains, locus YNL067W, strain RPL9B, hits give low values) was 1.01, the normalized growth (S. cerevisiae deletion strains, locus YNL071W, strain lat1, hits give low values) was 0.627 (active) and the normalized growth (S. cerevisiae deletion strains, locus YNL128W, strain TEP1, hits give low values) was 1.01. For the same compound, the normalized growth (S. cerevisiae deletion strains, locus YNL153C, strain GIM3, hits give low values) was 0.998, the normalized growth (S. cerevisiae deletion strains, locus YNL183C, strain NPR1, hits give low values) was 0.977 and the normalized growth (S. cerevisiae deletion strains, locus YNL209W, strain ssb2, hits give low values) was 1. It also gave a normalized growth (S. cerevisiae deletion strains, locus YNL233W, strain BNI4, hits give low values) of 0.961, a normalized growth (S. cerevisiae deletion strains, locus YNL248C, strain rpa49, hits give low values) of 0.986 and a normalized growth (S. cerevisiae deletion strains, locus YNL250W, strain rad50, hits give low values) of 0.988. The normalized growth (S. cerevisiae deletion strains, locus YNL271C, strain bni1, hits give low values) was 0.989, the normalized growth (S. cerevisiae deletion strains, locus YNL298W, strain CLA4, hits give low values) was 1 and the normalized growth (S. cerevisiae deletion strains, locus YNL307C, strain MCK1, hits give low values) was 0.613 (active). It also gave a normalized growth (S. cerevisiae deletion strains, locus YNL322C, strain KRE1 (second series), hits give low values) of 1.02, a normalized growth (S. cerevisiae deletion strains, locus YNL322C, strain KRE1, hits give low values) of 1.01 and a normalized growth (S. cerevisiae deletion strains, locus YNR049C, strain mso1, hits give low values) of 0.998. It also gave a normalized growth (S. cerevisiae deletion strains, locus YNR052C, strain pop2, hits give low values) of 0.999, a normalized growth (S. cerevisiae deletion strains, locus YOL006C, strain TOP1, hits give low values) of 0.942 and a normalized growth (S. cerevisiae deletion strains, locus YOL012C, strain htz1) of 0.841. The normalized growth (S. cerevisiae deletion strains, locus YOL147C, strain pex11, hits give low values) was 1, the normalized growth (S. cerevisiae deletion strains, locus YOR001W, strain rrp6, hits give low values) was 1.01 and the normalized growth (S. cerevisiae deletion strains, locus YOR061W, strain CKA2, hits give low values) was 0.994. The normalized growth (S. cerevisiae deletion strains, locus YOR069W, strain VPS5, hits give low values) was 1, the normalized growth (S. cerevisiae deletion strains, locus YOR070C, strain gyp1, hits give low values) was 0.992 and the normalized growth (S. cerevisiae deletion strains, locus YOR080W, strain dia2, hits give low values) was 0.987. For the same compound, the normalized growth (S. cerevisiae deletion strains, locus YOR083W, strain WHI5, hits give low values) was 0.965, the normalized growth (S. cerevisiae deletion strains, locus YOR106W, strain vam3, hits give low values) was 0.935 and the normalized growth (S. cerevisiae deletion strains, locus YOR136W, strain idh2, hits give low values) was 0.97. For the same compound, the normalized growth (S. cerevisiae deletion strains, locus YOR144C, strain elg1, hits give low values) was 0.994, the normalized growth (S. cerevisiae deletion strains, locus YOR184W, strain ser1, hits give low values) was 0.889 and the normalized growth (S. cerevisiae deletion strains, locus YOR231W, strain MKK1, hits give low values) was 1.03. The normalized growth (S. cerevisiae deletion strains, locus YOR265W, strain rbl2, hits give low values) was 0.993, the normalized growth (S. cerevisiae deletion strains, locus YOR270C, strain vph1, hits give low values) was 0.953 and the normalized growth (S. cerevisiae deletion strains, locus YOR290C, strain snf2, hits give low values) was 0.983. The normalized growth (S. cerevisiae deletion strains, locus YOR316C, strain cot1, hits give low values) was 1, the normalized growth (S. cerevisiae deletion strains, locus YPL051W, strain arl3, hits give low values) was 0.95 and the normalized growth (S. cerevisiae deletion strains, locus YPL055C, strain LGE1, hits give low values) was 1. The normalized growth (S. cerevisiae deletion strains, locus YPL078C, strain atp4, hits give low values) was 0.968, the normalized growth (S. cerevisiae deletion strains, locus YPL106C, strain sse1, hits give low values) was 0.96 and the normalized growth (S. cerevisiae deletion strains, locus YPL240C, strain hsp82, hits give low values) was 0.982. It also gave a normalized growth (S. cerevisiae deletion strains, locus YPL241C, strain CIN2, hits give low values) of 1.01, a normalized growth (S. cerevisiae deletion strains, locus YPL256C, strain CLN2, hits give low values) of 1.05 and a normalized growth (S. cerevisiae deletion strains, locus YPR119W, strain clb2, hits give low values) of 0.998. The normalized growth (S. cerevisiae deletion strains, locus YPR141C, strain kar3, hits give low values) was 1.01, the normalized growth (S. cerevisiae deletion strains, locus YPR163C, strain tif3, hits give low values) was 0.909 (active) and the normalized growth (S. cerevisiae deletion strains, locus YPR167C, strain met16, hits give low values) was 1.01. The normalized growth (S. cerevisiae deletion strains, strain wtn01, hits give low values) was 0.955 and the normalized growth (S. cerevisiae strains, strain wild type, hits give low values) was 1.
